Compounds with a hit are over-represented: about 3.1% of the library has one in this group of screens.
uPA surface inh: qHTS for Inhibitors of Cell Surface uPA Generation; cell surface uPA generation assay, qHTS; Potency, µM (highest dose often 38.3 µM), usual class: inhibitors; 330,000 tested, 0.31% active; active means well fitted inhibition curve with a large enough effect; inconclusive means small, poorly fitted or top-dose-only effect; inactive means no such curve, though single readings can be large or run the other way; tested in mouse RAW 264.7 cells; further: nearly all actives have a fitted effect of over 55% in size
TSG101-PTAP inh: qHTS Assay for Iinhibitors of HIV-1 Budding by Blocking the Interaction of PTAP/TSG101 | Fluorescence polarization, FITC-PTAP peptide / Tsg101 binding | Potency, µM (top dose mostly 115 µM), hits mostly inhibitors | 340,000 tested, under 10 active | AID 493005, 2010; active means well fitted inhibition curve with a large enough effect in the main read-out, with a control signal flat, not every such curve was filed as active; inconclusive means small, poorly fitted or top-dose-only effect, or effect the other way, or a change in a side signal; inactive means no such curve, though single readings can be large or run the other way
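Fluorescence polarization binding of Tsg101 binding domain (10 uM final) to FITC-labeled PTAP peptide (50 nM final) in HEPES pH 7.5 buffer with NaCl, Tween 20, EDTA, TCEP. Compounds added before peptide; binding 20 min at RT.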
VDR inh: Inhibitors of the vitamin D receptor (VDR): qHTS; VDR-SRC2-3 peptide fluorescence polarization, 2 h; 400,000 tested, 0.93% active; Potency, µM, most hits filed as inhibitors
Target sequence (P11473 whole entry, looked up): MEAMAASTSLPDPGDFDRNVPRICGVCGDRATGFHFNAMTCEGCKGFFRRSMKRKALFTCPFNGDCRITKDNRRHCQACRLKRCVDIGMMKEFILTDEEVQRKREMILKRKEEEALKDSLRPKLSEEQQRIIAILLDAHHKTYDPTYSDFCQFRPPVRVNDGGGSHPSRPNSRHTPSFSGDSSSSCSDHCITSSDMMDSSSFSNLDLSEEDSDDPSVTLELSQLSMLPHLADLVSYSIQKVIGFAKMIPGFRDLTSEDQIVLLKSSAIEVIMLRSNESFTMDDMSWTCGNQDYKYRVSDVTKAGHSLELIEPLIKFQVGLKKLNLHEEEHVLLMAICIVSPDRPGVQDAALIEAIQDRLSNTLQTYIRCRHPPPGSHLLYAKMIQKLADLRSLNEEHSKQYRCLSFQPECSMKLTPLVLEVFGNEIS
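Fluorescence polarization assay measuring small-molecule disruption of VDR binding to the coregulator peptide SRC2-3. Compounds were pin-transferred (23 nl) into the reagent mix and incubated 2 h at room temperature before reading.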
TSHR antagonist: Antagonists of the Thyroid Stimulating Hormone Receptor: HTS campaign; activity change, negative = inhibition, % at 11.5 µM; Thyrotropin receptor (Homo sapiens), P16473; 330,000 tested, 0.2% active; TSHR-expressing cells, TSH-stimulated cAMP HTRF, 2 h; active compounds read low;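 active means activity change below a set negative limit, meaning inhibition stronger than a set level, cut at about -70% in these data; inconclusive means activity change between two set negative limits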
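Competitive HTRF cAMP read-out (cryptate anti-cAMP antibody, cAMP-d2; 30 min, room temperature) in freshly harvested TSHR cells. Compounds added before TSH at EC80 (4nM final), followed by 2 hours' incubation at 37 deg C.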
PLK1 PBD block: qHTS for Inhibitors of PLK1-PDB (polo-like kinase 1 - polo-box domain): Primary Screen. Serine/threonine-protein kinase PLK1 (Homo sapiens), P53350. Plk1 PBD binding of FITC phosphopeptide, fluorescence polarization. Potency, µM, actives largely listed as inhibitors. 360,000 tested, 2.8% active; further: series mostly up to about 57 µM; nearly all actives have a fitted effect of over 65% in size
Large screens that a line does not name were inactive; ! = not confirmed by another sample. Unless noted, the call rests on the fitted dose curve; in most records, active means well fitted curve in the direction sought with a large enough effect; inconclusive means small, poorly fitted or top-dose-only effect, or another doubt; inactive means no such curve, though single readings can be large; an effect the other way counts as inactive or inconclusive.

CC(C)=CCc1c(O)cc2occ(-c3ccc4c(c3)OCO4)c(=O)c2c1O	none (no result: uPA surface inh, TSG101-PTAP inh, TSHR antagonist, PLK1 PBD block)
CCn1nc(C)cc1C(=O)N1CCCC(Nc2ccc(F)c(F)c2)C1 (stereo not drawn)	none
COC(=O)CCC(C(=O)CN1C(=O)c2ccccc2C1=O)N1C(=O)c2ccccc2C1=O (stereo not drawn)	none (no result: TSHR antagonist)
N#C/C(=N\Nc1cccc([N+](=O)[O-])c1)C(=O)c1ccc(Br)cc1	TSHR antagonist inconclusive, PLK1 PBD block 30µM
COC(=O)c1ccccc1NC(=S)NC(=O)c1cccc2ccccc12	VDR inh inconclusive, PLK1 PBD block 6.7µM
COc1ccc(NC(=O)Cn2cnc3sc(C)c(S(=O)(=O)N4CCOCC4)c3c2=O)cc1Cl	none
CCC(COC(=O)c1ccccc1)Oc1cc(NCc2ccccc2)c2ncn(C(C)C)c2c1 (stereo not drawn)	uPA surface inh inconclusive, VDR inh 79µM
CC(=O)Nc1ccc2nc(SCC(=O)NCCOc3ccccc3)sc2c1	VDR inh inconclusive, PLK1 PBD block 3.4µM
COc1ccc(CNC(=O)CN2C(=O)CCn3nc(-c4cn(C)c5ccccc45)cc32)cc1	none (no result: uPA surface inh, TSG101-PTAP inh, TSHR antagonist, PLK1 PBD block)
CC(C)Oc1ccc(CNC(=O)c2ccc3c(c2)nc2n3CCOC2)cc1	none (no result: uPA surface inh, TSG101-PTAP inh, TSHR antagonist, PLK1 PBD block)
Cc1ccc(S(=O)(=O)C(C#N)c2nc3ccccc3nc2N2CC(C)OC(C)C2)cc1C (stereo not drawn)	PLK1 PBD block 38µM
N#Cc1cccc(NC(=O)C2CCN(S(=O)(=O)c3ccc4[nH]c(=O)ccc4c3)CC2)c1	none (no result: uPA surface inh, TSG101-PTAP inh, TSHR antagonist, PLK1 PBD block)
Cc1ccc2cc(CN(Cc3ccco3)C(=S)NCC3CCCO3)c(=O)[nH]c2c1 (stereo not drawn)	none
CCOc1ccccc1CN1CCc2nc(N3CCN(c4ccccc4F)CC3)ncc2C1	none (no result: uPA surface inh, TSG101-PTAP inh, TSHR antagonist, PLK1 PBD block)
COc1ccc2[nH]c3c(=O)n(CCCCC(=O)NCCN4CCCC4)c(=S)[nH]c3c2c1	none
COc1ccc(C)cc1NC(=O)Cc1csc(NC(=O)Nc2ccccc2OC)n1	PLK1 PBD block 30µM (no result: uPA surface inh, TSG101-PTAP inh, VDR inh, TSHR antagonist)
Cc1oc(-c2ccccc2)nc1C(=O)N1CCN(c2ccc(F)cc2)CC1	VDR inh inconclusive, PLK1 PBD block 30µM
Nc1cccn2c(-c3ccc(Cl)c(Cl)c3)cnc12	PLK1 PBD block 6µM
Cc1ccc(NC(=O)CSCC(=O)NCc2cccc(C(F)(F)F)c2)cc1	none
CCCCn1c(N)c(N(CC(C)C)C(=O)C2CCN(C(=O)c3ccc(F)cc3)CC2)c(=O)[nH]c1=O	none
CCOC(=O)c1c(-c2ccc(-c3ccccc3)cc2)csc1NC(=O)C1C2CCC(O2)C1C(=O)O (stereo not drawn)	PLK1 PBD block 11µM
CC(=O)Nc1ccc(SC[C@H](C)CN2CC[C@H](O)CCC2=O)cc1	VDR inh inconclusive, PLK1 PBD block 18.9µM
CC1CCc2onc(C(=O)N3CCN(c4ccccc4)CC3)c2C1 (stereo not drawn)	none (no result: uPA surface inh, TSG101-PTAP inh, TSHR antagonist, PLK1 PBD block)
Cc1nn(C)cc1C(=O)/C=C/c1ccc([N+](=O)[O-])cc1	none
O=C(Cn1nnc(-c2ccc(N3CCOCC3)cc2)n1)N1CCOCC1	uPA surface inh 4.5µM
O=C(Cn1cc2c(n1)CCCCC2)NCc1ccccc1	PLK1 PBD block 29.9µM
C/C(Cl)=C/Cn1c(SCc2ccc(Cl)cc2)nc2c1c(=O)[nH]c(=O)n2C	VDR inh inconclusive, PLK1 PBD block inconclusive
Cc1c(NC(=O)/C=C/c2cn(-c3ccccc3)nc2-c2ccc(F)cc2)c(=O)n(-c2ccccc2)n1C	VDR inh inconclusive, PLK1 PBD block 10.6µM
O=C(O)c1[nH]c2ccccc2c1C(c1cc(Cl)cc([N+](=O)[O-])c1O)c1c(C(=O)O)[nH]c2ccccc12	VDR inh 79µM, PLK1 PBD block 7.5µM
COc1cc(-c2nc3ccc(C)cn3c2NCc2ccccc2)ccc1SC1CCCCC1	uPA surface inh 8.9µM
CCOC(=O)c1cc2c(=O)n3ccccc3nc2n(Cc2ccco2)c1=NC(=O)c1ccccc1OC	VDR inh 56.2µM!
COc1cc(N(CCCn2cnc3c(SC)ncnc32)CCCn2cnc3c(SC)ncnc32)cc(OC)c1OC	none (no result: uPA surface inh, TSG101-PTAP inh, VDR inh, TSHR antagonist)
O=C(NCc1cccnc1)c1ccc(-c2ccc(Cl)cc2)o1	none
COc1ccc(C)cc1-n1nnnc1SCC1CCCO1 (stereo not drawn)	PLK1 PBD block 24µM
Cc1ccc(C)c(Nc2nnc(-c3ccc(C)c(S(=O)(=O)N4CCN(C)CC4)c3)c3ccccc23)c1	none (no result: uPA surface inh, TSG101-PTAP inh, TSHR antagonist, PLK1 PBD block)
COCCn1c(SCc2ccc(F)cc2)nc2c1c(=O)[nH]c(=O)n2C	uPA surface inh inconclusive, VDR inh inconclusive, PLK1 PBD block 11µM
Cc1ccc(SCc2nc(-c3ccc(C(=O)NCC(C)c4ccccc4)cc3)oc2C)cc1 (stereo not drawn)	none (no result: uPA surface inh, TSG101-PTAP inh, TSHR antagonist, PLK1 PBD block)
CN1C(=O)C2(C(C#N)=C(N)Oc3n[nH]c(-c4ccc(Cl)cc4)c32)c2ccccc21 (stereo not drawn)	none
CCCC(=O)NC(C)c1nc2ccccc2n1Cc1ccccc1 (stereo not drawn)	none (no result: uPA surface inh, TSG101-PTAP inh, TSHR antagonist, PLK1 PBD block)
CCN(CC)C(=O)N1CCc2ccccc21	PLK1 PBD block 30µM
O=C(CSc1nc2ccccc2n1Cc1ccccc1Cl)N/N=C/c1ccccc1C(=O)O	PLK1 PBD block inconclusive
CCC(O)(CC)C(=O)N/N=C/c1cc(Br)cc(Br)c1O	none
COc1ccc(/C=C/C(=O)c2ccc(C)s2)cc1	VDR inh 32µM (no result: uPA surface inh, TSG101-PTAP inh, TSHR antagonist, PLK1 PBD block)
Cn1c(CCC(=O)O)nc2cc(S(=O)(=O)N3CCCCC3)ccc21	VDR inh inconclusive, PLK1 PBD block 27µM
COC(=O)c1ccc(NC(=O)CSc2ccccc2)cc1	VDR inh 50µM, PLK1 PBD block 21µM
CCOC(=O)c1c(-c2ccccc2)csc1NC(=O)C1CCCO1 (stereo not drawn)	PLK1 PBD block 24µM
COc1ccc(CNC(=O)CN2C(=O)COc3ccc(S(=O)(=O)N4CCC(C)CC4)cc32)cc1	PLK1 PBD block 30µM
Cc1ccccc1S(=O)(=O)NC(=O)C1(C)CCN1C(=O)c1c(C)noc1C (stereo not drawn)	none (no result: uPA surface inh, TSG101-PTAP inh, VDR inh, TSHR antagonist)
Cn1nc(C(F)(F)F)c(-c2cccc(C(F)(F)F)c2)c1NC(=O)CSCC(=O)O	TSHR antagonist -74
Cc1ccc(/C=C2/CNC/C(=C\c3ccc(C)cc3)C2=O)cc1	VDR inh 2µM (no result: uPA surface inh, TSG101-PTAP inh, TSHR antagonist, PLK1 PBD block)
COc1ccc(-n2nc3cc(C)c(NC(=O)Cc4ccc(Cl)cc4)cc3n2)cc1	none (no result: uPA surface inh, TSG101-PTAP inh, TSHR antagonist, PLK1 PBD block)
CC(=O)Nc1ccc(SCCN2CC[C@@H](C(C)(C)C)CCC2=O)cc1	uPA surface inh inconclusive, PLK1 PBD block 10.6µM
COc1ccc(CNC(=O)C(C)OC(=O)c2cccs2)cc1 (stereo not drawn)	TSHR antagonist -100.9
CC(C)C[C@H](NC(=O)CCn1nnc2ccccc2c1=O)C(=O)O	PLK1 PBD block 19µM
O=C(Nc1ccccc1)Nc1ncc([N+](=O)[O-])s1	TSHR antagonist inconclusive, PLK1 PBD block inconclusive
O=C(/C=C/c1ccccc1)c1ccc(O)cc1O	VDR inh 25µM (no result: uPA surface inh, TSG101-PTAP inh, TSHR antagonist, PLK1 PBD block)

Bioassay records: PubChem, National Center for Advancing Translational Sciences (NCATS)
